Data taken from PubChem BioAssay AID1159580 (chemical genetic matrix, 2015).
Values joined by “and” are separate entries in the source; they are usually repeats but may differ in a detail not shown here. Identical values can stand only once. Screen size: about 5,500 compounds; about 2,000 (36%) were called active. About 18% were inconclusive and are not listed. No stated cut-off is given here; in the data, active means normalized growth mostly below about 0.91 (no sharp cut-off); inconclusive means no clear call, values can overlap the other calls; inactive means mostly above about 0.92. The list shows a part of the results.

Assay: chemical genetic growth profiling, strain panel (AID 1159580);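 further: tested at 20 µM; growth read once vehicle control cultures reached saturation at 30 °C; 1 = growth at the plate median or of vehicle wells; lower values mean less growth of the strain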
Conditions: S. cerevisiae deletion strains, growth OD

Measured: normalized growth

C[C@]12CCC3c4ccc(OC(=O)c5ccccc5)cc4CCC3C1CCC2=O (stereo not given in full)
inactive: locus YAL013W, strain DEP1, hits give low values 0.986 | locus YAL021C, strain ccr4, hits give low values 1 | locus YAL026C, strain drs2, hits give low values 0.989 | locus YAL030W, strain snc1, hits give low values 0.99 | locus YBL061C, strain skt5, hits give low values 0.987 | locus YBR009C, strain hhf1, hits give low values 0.972 | locus YBR021W, strain FUR4, hits give low values 0.981 | locus YBR023C, strain chs3, hits give low values 0.984 | locus YBR171W, strain sec66, hits give low values 0.977 | locus YBR229C, strain ROT2, hits give low values 1 | locus YBR231C, strain swc5, hits give low values 0.987 | locus YBR279W, strain paf1, hits give low values 0.988 | locus YCL011C, strain gbp2, hits give low values 0.987 | locus YCL016C, strain dcc1, hits give low values 0.985 | locus YCL029C, strain bik1, hits give low values 0.996 | locus YCL061C, strain MRC1, hits give low values 0.988 | locus YCL069W, strain vba3, hits give low values 0.986 | locus YCR088W, strain abp1, hits give low values 0.984 | locus YDL005C, strain med2, hits give low values 0.987 | locus YDL035C, strain GPR1, hits give low values 0.986 | locus YDL040C, strain nat1, hits give low values 0.993 | locus YDL074C, strain BRE1, hits give low values 0.974 | locus YDL101C, strain DUN1, hits give low values 1 | locus YDL185W, strain tfp1, hits give low values 0.951 | locus YDL192W, strain arf1, hits give low values 1.02 | locus YDR001C, strain nth1, hits give low values 0.986 | locus YDR069C, strain doa4, hits give low values 0.98 | locus YDR101C, strain arx1, hits give low values 0.969 | locus YDR137W, strain rgp1, hits give low values 1 | locus YDR159W, strain sac3, hits give low values 0.968 | locus YDR162C, strain NBP2, hits give low values 1.01 | locus YDR195W, strain ref2 0.934 | locus YDR297W, strain sur2, hits give low values 0.985 | locus YDR318W, strain mcm21, hits give low values 1.02 | locus YDR334W, strain swr1, hits give low values 0.986 | locus YDR335W, strain msn5, hits give low values 0.982 | locus YDR388W, hits give low values 0.992 | locus YDR392W, strain spt3, hits give low values 0.864 | locus YDR502C, strain sam2, hits give low values 1 | locus YEL003W, strain gim4, hits give low values 0.977 | locus YEL037C, strain rad23, hits give low values 0.98 | locus YEL061C, strain CIN8 (second series), hits give low values 0.981 | locus YEL061C, strain CIN8, hits give low values 1 | locus YER015W, strain faa2, hits give low values 0.991 | locus YER016W, strain bim1, hits give low values 0.969 | locus YER110C, hits give low values 0.982 | locus YER111C, strain swi4, hits give low values 0.974 | locus YER155C, strain BEM2 (second series), hits give low values 0.974 | locus YER155C, strain BEM2, hits give low values 0.996 | locus YER167W, strain BCK2, hits give low values 1.01 | locus YFR010W, strain ubp6, hits give low values 0.993 | locus YGL078C, strain dbp3, hits give low values 1.01 | locus YGL086W, strain mad1, hits give low values 0.972 | locus YGL167C, strain pmr1, hits give low values 0.965 | locus YGL173C, strain kem1, hits give low values 0.988 | locus YGL227W, strain vid30, hits give low values 0.986 | locus YGL240W, strain doc1, hits give low values 0.99 | locus YGL248W, strain PDE1, hits give low values 1.02 | locus YGL253W, strain hxk2, hits give low values 0.976 | locus YGR135W, strain pre9, hits give low values 1.03 | locus YGR252W, strain gcn5, hits give low values 1.2 | locus YHR013C, strain ard1, hits give low values 0.939 | locus YHR027C, strain rpn1, hits give low values 0.996 | locus YHR030C, strain SLT2, hits give low values 0.991 and 1.06 | locus YHR079C, strain IRE1 (second series), hits give low values 0.997 | locus YHR079C, strain IRE1, hits give low values 1.07 | locus YHR094C, strain hxt1, hits give low values 0.999 | locus YHR129C, strain ARP1, hits give low values 0.997 | locus YHR142W, strain chs7, hits give low values 0.996 | locus YHR200W, strain rpn10, hits give low values 0.994 | locus YIL066C, strain RNR3, hits give low values 1 | locus YIL073C, strain SPO22, hits give low values 0.933 | locus YIL125W, strain kgd1, hits give low values 1 | locus YIR030C, strain dcg1, hits give low values 1.01 | locus YJL092W, strain hpr5, hits give low values 0.98 | locus YJL095W, strain BCK1 (second series), hits give low values 0.992 | locus YJL095W, strain BCK1, hits give low values 1.05 and 1.07 | locus YJL115W, strain asf1, hits give low values 0.995 | locus YJL129C, strain trk1, hits give low values 0.979 | locus YJL134W, strain LCB3, hits give low values 0.987 | locus YJL154C, strain vps35, hits give low values 0.986 | locus YJL164C, strain tpk1, hits give low values 0.977 | locus YJL166W, strain qcr8, hits give low values 0.983 | locus YJL168C, strain set2, hits give low values 0.996 | locus YJL187C, strain SWE1 (second series), hits give low values 1.01 | locus YJL187C, strain SWE1, hits give low values 0.996 | locus YJR043C, strain POL32, hits give low values 1.01 | locus YJR066W, strain TOR1, hits give low values 1.01 | locus YJR075W, strain HOC1, hits give low values 0.998 | locus YKL009W, strain mrt4, hits give low values 0.977 | locus YKL068W, hits give low values 0.975 | locus YKL085W, strain MDH1 (second series), hits give low values 1.01 | locus YKL085W, strain MDH1, hits give low values 1.01 | locus YKL160W, strain elf1, hits give low values 1.01 | locus YKR001C, strain vps1, hits give low values 0.993 | locus YKR026C, strain gcn3, hits give low values 0.978 | locus YKR091W, strain srl3, hits give low values 0.986 | locus YLL001W, strain dnm1, hits give low values 0.998 | locus YLL026W, hits give low values 0.984 | locus YLL041C, strain sdh2, hits give low values 0.989 | locus YLR027C, strain aat2, hits give low values 0.998 | locus YLR039C, strain RIC1, hits give low values 1.01 | locus YLR058C, strain SHM2, hits give low values 1.01 | locus YLR102C, strain apc9, hits give low values 0.993 | locus YLR113W, strain HOG1, hits give low values 1 | locus YLR221C, strain rsa3, hits give low values 1.01 | locus YLR258W, strain gsy2, hits give low values 0.971 | locus YLR262C, strain YPT6 (second series), hits give low values 0.94 | locus YLR262C, strain YPT6, hits give low values 0.959 | locus YLR268W, strain sec22, hits give low values 0.972 | locus YLR320W, strain mms22, hits give low values 0.98 | locus YLR330W, strain CHS5, hits give low values 0.984 | locus YLR342W, strain FKS1 (second series), hits give low values 1.01 | locus YLR342W, strain FKS1, hits give low values 0.979 | locus YLR357W, strain rsc2, hits give low values 0.947 | locus YLR370C, strain arc18, hits give low values 0.99 | locus YLR371W, strain rom2, hits give low values 1 | locus YLR384C, strain iki3, hits give low values 0.985 | locus YLR418C, strain cdc73, hits give low values 1.07 | locus YML016C, strain PPZ1, hits give low values 0.998 | locus YML032C, strain rad52, hits give low values 1.03 | locus YML120C, strain ndi1, hits give low values 0.986 | locus YML124C, strain tub3, hits give low values 1.01 | locus YMR058W, strain fet3, hits give low values 0.985 | locus YMR078C, strain ctf18, hits give low values 1.01 | locus YMR125W, strain sto1, hits give low values 0.978 | locus YMR129W, hits give low values 0.969 | locus YMR205C, strain PFK2, hits give low values 0.949 | locus YMR223W, strain ubp8, hits give low values 1.04 | locus YMR231W, strain pep5, hits give low values 0.979 | locus YMR263W, strain SAP30, hits give low values 0.997 | locus YMR307W, strain GAS1, hits give low values 1.22 | locus YNL067W, strain RPL9B, hits give low values 1.02 | locus YNL071W, strain lat1, hits give low values 0.993 | locus YNL128W, strain TEP1, hits give low values 0.971 | locus YNL153C, strain GIM3, hits give low values 1.02 | locus YNL183C, strain NPR1, hits give low values 1.01 | locus YNL209W, strain ssb2, hits give low values 0.989 | locus YNL233W, strain BNI4, hits give low values 1.01 | locus YNL248C, strain rpa49, hits give low values 1.01 | locus YNL250W, strain rad50, hits give low values 0.96 | locus YNL271C, strain bni1, hits give low values 1.02 | locus YNL298W, strain CLA4, hits give low values 1.01 | locus YNL307C, strain MCK1, hits give low values 0.996 | locus YNL322C, strain KRE1 (second series), hits give low values 0.994 | locus YNR049C, strain mso1, hits give low values 0.98 | locus YNR052C, strain pop2, hits give low values 1.02 | locus YOL012C, strain htz1 1.22 | locus YOL147C, strain pex11, hits give low values 0.998 | locus YOR001W, strain rrp6, hits give low values 1.01 | locus YOR061W, strain CKA2, hits give low values 1.01 | locus YOR069W, strain VPS5, hits give low values 0.993 | locus YOR070C, strain gyp1, hits give low values 0.984 | locus YOR080W, strain dia2, hits give low values 0.983 | locus YOR083W, strain WHI5, hits give low values 1.03 | locus YOR106W, strain vam3, hits give low values 1.04 | locus YOR136W, strain idh2, hits give low values 0.992 | locus YOR144C, strain elg1, hits give low values 0.998 | locus YOR184W, strain ser1, hits give low values 0.975 | locus YOR231W, strain MKK1, hits give low values 1.08 | locus YOR265W, strain rbl2, hits give low values 0.989 | locus YOR270C, strain vph1, hits give low values 0.99 | locus YOR290C, strain snf2, hits give low values 0.912 | locus YOR316C, strain cot1, hits give low values 0.993 | locus YPL051W, strain arl3, hits give low values 1.02 | locus YPL078C, strain atp4, hits give low values 0.998 | locus YPL106C, strain sse1, hits give low values 0.972 | locus YPL240C, strain hsp82, hits give low values 0.997 | locus YPL241C, strain CIN2, hits give low values 0.999 | locus YPL256C, strain CLN2, hits give low values 1.12 | locus YPR119W, strain clb2, hits give low values 1.01 | locus YPR141C, strain kar3, hits give low values 1.01 | locus YPR163C, strain tif3, hits give low values 1 | locus YPR167C, strain met16, hits give low values 1.01 | strain wtn01, hits give low values 0.983
